Results on 55 compounds are retold here after PubChem BioAssay (NCATS).

Structures are written as SMILES. Records with an inconclusive call do not appear. Unmarked numbers belong to inactive results. The source made the active and inactive calls. The call rests on the fitted dose curve; in most records, active means well fitted curve in the direction sought with a large enough effect; inconclusive means small, poorly fitted or top-dose-only effect, or another doubt; inactive means no such curve, though single readings can be large; an effect the other way counts as inactive or inconclusive.

The nature of experiment [1]: qHTS of pediatric cancer cell lines to identify multiple opportunities for drug repurposing: Primary screen for control Hh wild type fibroblast cells (AID 1347106).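 Further: on the % scale 0 is the no-effect control and ±100 the full control effect; a drop in luminescence marks cytotoxicity and a rise apparent proliferation; nearly all actives have a fitted effect of over 55% in size.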 A digest of the protocol:
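Viability after 48 h compound treatment at 37C, 500-1,000 cells/well, read as ATP luminescence with CellTiter-Glo. Primary screens used 11-point (MIPE, 0.78 nM-46 µM) or 8-point (NPC, 0.59 nM-46 µM) final concentrations; follow-up screens used 11-point dilutions.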

Experiment [2] can be described thus: qHTS of pediatric cancer cell lines to identify multiple opportunities for drug repurposing: Primary screen for Rh30 cells (AID 1347107). Further: on the % scale 0 is the no-effect control and ±100 the full control effect; nearly all actives have a fitted effect of over 75% in size. A digest of the protocol:
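Cells (500-1,000/well) rested 5 h, then received compounds for 48 h; metabolically active cells were measured by CellTiter-Glo luminescence. Final concentrations spanned up to 46 µM (MIPE, 11-point) or 0.59 nM-46 µM (NPC, 8-point) in primary screens, 11-point in follow-ups.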
(In general: In qHTS, concentration-response curves come from the screen itself.)

The nature of experiment [3]: qHTS of pediatric cancer cell lines to identify multiple opportunities for drug repurposing: Primary screen for Rh41 cells (AID 1347108).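 Further: luminescence drop marks cytotoxic hits; nearly all actives have a fitted effect of over 70% in size.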 A digest of the protocol: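 Cells plated at 500-1,000/well in growth medium, compounds added after 5 h. MIPE tested at 11 points (from 0.78 nM), NPC at 8 points (from 0.59 nM). CellTiter-Glo luminescence after 48 h; concentration-response curves from primary screen.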
Further: series mostly up to about 46 µM.

For `CCN(CC)CCOC(=O)C(O)(c1ccccc1)c1ccccc1`, the Potency result in experiment [1] and in experiment [2] was “inactive” in each case.

As for `Oc1ccc(Cl)cc1Cc1ccccc1`, the Potency result in experiment [1] and in experiment [2] was “inactive” in each case.

For `O=c1[nH]c2ccccc2n1C1CCN(CCCC(c2ccc(F)cc2)c2ccc(F)cc2)CC1`, the Potency entry in experiment [1] and in experiment [2] was “inactive” throughout.

As for `Oc1cc(Cl)ccc1Oc1ccc(Cl)cc1Cl`, the Potency result in experiment [1] and in experiment [2] was “inactive” each time.

Turning to `O=C(O)C(=O)c1cn(Cc2ccccc2)c2ccc(-c3ccc(OC(F)(F)F)cc3)cc12`, the Potency entry in experiment [1] and in experiment [2] was “inactive” in each case.

For `CC(=O)[C@H]1CC[C@H]2[C@@H]3CC[C@H]4C[C@](C)(O)CC[C@]4(C)[C@H]3CC[C@]12C`, the Potency entry in experiment [1] and in experiment [2] was “inactive” each time.

Turning to `CCOC(=O)C1(c2ccccc2)CCN(CCC(C#N)(c2ccccc2)c2ccccc2)CC1`, the Potency entry in experiment [1] was “inactive”.

Consider `COc1ccc2c(c1OC)CN1CCc3cc4c(cc3C1C2)OCO4` (stereo not given), for which the Potency result in experiment [1] and in experiment [2] was “inactive” each time.

With `N#CC(C#N)=Cc1ccc(O)c(O)c1`, the Potency result in experiment [1] and in experiment [2] was “inactive” throughout.

As for `CN(C)CCN(C)CCc1ccc(Cl)c(Cl)c1`, the Potency result in experiment [1] and in experiment [2] was “inactive” throughout.

As to `Cc1ncc(CNC(=O)N(CCCl)N=O)c(N)n1`, the Potency result in experiment [1] and in experiment [2] was “inactive” in each case.

Turning to `CC(C)(C)CC(C)(C)c1ccc(O)cc1`, the Potency result in experiment [1] and in experiment [2] was “inactive” throughout.

With `Fc1ccc(C(OCCN2CCN(CCCc3ccccc3)CC2)c2ccc(F)cc2)cc1`, the Potency result in experiment [1] was “inactive”.

For the compound `CC(CCc1ccccc1)NC(C)C(O)c1ccc(O)cc1` (stereo not given), the Potency result in experiment [1] and in experiment [2] was “inactive” throughout.

As to `C=CCN1CC[C@]23c4c5ccc(O)c4O[C@H]2C(=O)CC[C@@]3(O)[C@H]1C5`, the Potency entry in experiment [1] and in experiment [2] was “inactive” each time.

Consider `CC1=C2C[C@@H]3[C@@H](CC=C4C[C@@H](O)CC[C@@]43C)[C@@H]2CC[C@]12O[C@H]1C[C@H](C)CN[C@H]1[C@H]2C`, for which the Potency entry in experiment [1] was “inactive”.

Consider `Cc1ccc(-c2nc3ccc(C)cn3c2CC(=O)N(C)C)cc1`, for which the Potency entry in experiment [1] and in experiment [2] was “inactive” throughout.

With `CC(C)(N)Cc1ccc(Cl)cc1`, the Potency entry in experiment [1] and in experiment [2] was “inactive” in each case.

Take `COc1ccccc1N1CCNCC1`: the Potency result in experiment [1] and in experiment [2] was “inactive” each time.

For the compound `Oc1ccccc1-c1ccccc1`, the Potency result in experiment [1] and in experiment [2] was “inactive” throughout.

On to `CNCC(O)c1ccc(O)cc1` (stereo not given), for which the Potency result in experiment [1] and in experiment [2] was “inactive” in each case.

As to `CN1C[C@H](CNC(=O)OCc2ccccc2)C[C@@H]2c3cccc4c3c(cn4C)C[C@H]21`, the Potency result in experiment [1] and in experiment [2] was “inactive” throughout.

Consider `Clc1ccc(CCC(Cn2ccnc2)Sc2c(Cl)cccc2Cl)cc1` (stereo not given), for which the Potency result in experiment [1] and in experiment [2] was “inactive” throughout.

`COc1ccc(C(=O)c2c(C)n(CCN3CCOCC3)c3ccccc23)cc1`: the Potency result in experiment [1] and in experiment [2] was “inactive” in each case.

`Cc1ccc(S(=O)(=O)N[C@@H](CCCCN)C(=O)CCl)cc1`: the Potency entry in experiment [1] and in experiment [2] was “inactive” throughout.

As to `COC1(CS(=O)c2ccccc2)CCN(CCc2c[nH]c3ccc(F)cc23)CC1` (stereo not given), the Potency entry in experiment [1] and in experiment [2] was “inactive” each time.

As for `CC[C@@H](CO)NC(=O)[C@@H]1C=C2c3cccc4c3c(cn4C)C[C@H]2N(C)C1`, the Potency entry in experiment [1] and in experiment [2] was “inactive” each time.

Turning to `OCCOc1ccccc1`, the Potency entry in experiment [1] and in experiment [2] was “inactive” throughout.

For `CCC(=O)C(CC(C)N(C)C)(c1ccccc1)c1ccccc1` (stereo not given), the Potency entry in experiment [1] and in experiment [2] was “inactive” throughout.

`COc1ccc(Cc2nccc3cc(OC)c(OC)cc23)cc1OC`: the Potency result in experiment [1] and in experiment [2] was “inactive” in each case.

For the compound `CNC(=O)N1N=C(c2ccc(N)cc2)c2cc3c(cc2CC1C)OCO3` (stereo not given), the Potency entry in experiment [1] and in experiment [2] was “inactive” in each case.

Turning to `O=[N+]([O-])c1cc([As](=O)(O)O)ccc1O`, the Potency entry in experiment [1] and in experiment [2] was “inactive” each time.

With `Clc1ccc(COC(Cn2ccnc2)c2ccc(Cl)cc2Cl)cc1` (stereo not given), the Potency result in experiment [1] and in experiment [2] was “inactive” in each case.

Consider `C#CCN(C)[C@H](C)Cc1ccccc1`, for which the Potency result in experiment [1] and in experiment [2] was “inactive” in each case.

Regarding `NP(N)(=O)NC(=O)c1ccc(F)cc1`, the Potency entry in experiment [1] and in experiment [2] was “inactive” throughout.

Take `CC(=O)Nc1cc([As](=O)(O)O)ccc1O`: the Potency result in experiment [1], in experiment [2] and in experiment [3] was “inactive” throughout.

Take `CC[N+]1(C)CCCC(OC(=O)C(O)(c2ccccc2)c2ccccc2)C1` (stereo not given): the Potency entry in experiment [1] and in experiment [2] was “inactive” throughout.

Take `CCCN1CCC[C@@H]2Cc3[nH]ncc3C[C@H]21`: the Potency entry in experiment [1] and in experiment [2] was “inactive” in each case.

Regarding `CCCC(C)(COC(N)=O)COC(=O)NC(C)C` (stereo not given), the Potency result in experiment [1], in experiment [2] and in experiment [3] was “inactive” each time.

On to `NCC1(CC(=O)O)CCCCC1`, for which the Potency result in experiment [1], in experiment [2] and in experiment [3] was “inactive” in each case.

On to `CC(C)=CC1C(C(=O)OCc2cccc(Oc3ccccc3)c2)C1(C)C` (stereo not given), for which the Potency result in experiment [1], in experiment [2] and in experiment [3] was “inactive” throughout.

Take `CC1OC(C)OC(C)O1` (stereo not given): the Potency entry in experiment [1] and in experiment [2] was “inactive” throughout.

Turning to `CN(C)CCc1ccc(O)cc1`, the Potency result in experiment [1], in experiment [2] and in experiment [3] was “inactive” in each case.

As for `Cc1cc(SCc2sc(-c3ccc(C(F)(F)F)c(F)c3)nc2C)ccc1OCC(=O)O`, the Potency result in experiment [1], in experiment [2] and in experiment [3] was “inactive” in each case.

On to `c1ccc(C2CC2)c(OCC2=NCCN2)c1`, for which the Potency result in experiment [1], in experiment [2] and in experiment [3] was “inactive” in each case.

As for `CCC(C(N)=O)N1CCCC1=O` (stereo not given), the Potency entry in experiment [1], in experiment [2] and in experiment [3] was “inactive” in each case.

`CC(C)NCC(O)c1ccccc1Cl` (stereo not given): the Potency result in experiment [1], in experiment [2] and in experiment [3] was “inactive” in each case.

For `NCC(CC(=O)O)c1ccc(Cl)cc1` (stereo not given), the activity change, negative = cytotoxic in experiment [1] was 6.77% [at 0.597 µM]; in experiment [2] it was -0.257% [at 0.597 µM]; in experiment [3], 9.97% [at 0.597 µM].

Consider `O=c1oc2ccccc2c(O)c1C(CC(O)c1ccc(-c2ccc(Br)cc2)cc1)c1ccccc1` (stereo not given), for which the Potency entry in experiment [1] and in experiment [2] was “inactive” throughout.

In the case of `Clc1cccc(N2CCNCC2)c1`, the Potency entry in experiment [1] and in experiment [2] was “inactive” throughout.

For the compound `CC1NCCOC1c1ccccc1` (stereo not given), the Potency entry in experiment [1], in experiment [2] and in experiment [3] was “inactive” throughout.

As to `C=C1C[C@@H]2[C@H](CC[C@]3(C)C(=O)CC[C@@H]23)[C@@]2(C)C=CC(=O)C=C12`, the Potency result in experiment [1], in experiment [2] and in experiment [3] was “inactive” in each case.

As to `C[C@]12C/C(=C/O)C(=O)C[C@@H]1CC[C@@H]1[C@@H]2CC[C@@]2(C)[C@H]1CC[C@]2(C)O`, the Potency result in experiment [1] and in experiment [2] was “inactive” throughout.

For `CC(=O)[C@H]1CC[C@H]2[C@@H]3CC[C@H]4C[C@H](O)CC[C@]4(C)[C@H]3C(=O)C[C@]12C`, the Potency entry in experiment [1], in experiment [2] and in experiment [3] was “inactive” each time.

As for `O=C1CC[C@@]2(O)[C@H]3Cc4ccc(O)c5c4[C@@]2(CCN3CC2CC2)[C@H]1O5`, the Potency entry in experiment [1] and in experiment [2] was “inactive” each time.
